# From PubChem BioAssay (NCATS)
# Where “and” joins values, the source holds several entries; their conditions need not be identical. Equal values may be shown once. Inconclusive results are not listed. Entries that show only a call come without a potency. Unmarked numbers belong to inactive results. Calls of active or inactive are those of the source. The call rests on the fitted dose curve; in most records, active means well fitted curve in the direction sought with a large enough effect; inconclusive means small, poorly fitted or top-dose-only effect, or another doubt; inactive means no such curve, though single readings can be large; an effect the other way counts as inactive or inconclusive.
# Experiments:
# [1] = system: Zika virus NS2B-NS3 protease (linked construct); experiment: Confirmatory screen NINDS AMC qHTS for Zika virus inhibitors (AID 1347152); conditions: Purified linked NS2B-NS3, AMC substrate fluorescence; further: potency means the concentration at half of the fitted maximal effect; nearly all actives have a fitted effect of over 70% in size
# How it was run: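 Purified NS2B-NS3 protease with NS2B hydrophilic domain linked to NS3 protease domain by flexible linker, 1 nM final in 10 mM Tris-HCl pH 8.0, 0.01% Tween 20. Compounds preincubated 15 min, room temperature; Bz-Nle-KRR-AMC 10 microM (Km 18.3 µM); 15-min fluorescence change, 4-parameter Hill fit.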
# [2] = system: Zika virus NS2B-NS3 protease (unlinked complex); experiment: Confirmatory screen GU AMC qHTS for Zika virus inhibitors (AID 1347153); conditions: Recombinant NS2B-NS3 protease, AMC substrate fluorescence;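 further: enzyme at 25 nM with substrate at 10 µM below its Km of 18.3 µM; potency means the concentration at half of the fitted maximal effect; nearly all actives have a fitted effect of over 70% in size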
# How it was run: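 Fluorescence change (ex 340/em 450 nm) over 15 min, ~20% substrate conversion, normalized to no-inhibitor and no-enzyme controls, then Hill-fitted. Unlinked protease at 25 nM; AMC peptide 10 µM.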
# [3] = system: Zika virus NS2B-NS3 protease; experiment: Primary screen GU AMC qHTS for Zika virus inhibitors (AID 1347154); conditions: Zika NS2B-NS3 unlinked protease, AMC fluorogenic substrate; series mostly up to 54.1 µM; further: nearly all actives have a fitted effect of over 70% in size; further: potency means the concentration at half of the fitted maximal effect
# How it was run: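 Unlinked Zika NS2B hydrophilic domain–NS3 protease complex at 25 nM in 10 mM Tris-HCl pH 8.0, 0.01% Tween 20, with an AMC peptide substrate. Fluorescence change (340/450 nm) over 15 min at room temperature, normalized to controls, fitted to 4-parameter Hill.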
# [4] = system: Zika virus NS2B-NS3 protease (unlinked complex); experiment: Primary screen GU Rhodamine qHTS for Zika virus inhibitors: Unlinked NS2B-NS3 protease assay (AID 1347159); conditions: Recombinant ZIKV NS2B-NS3 protease, Rhodamine110 substrate fluorescence; series mostly up to 107 µM; further: nearly all actives have a fitted effect of over 60% in size; further: potency means the concentration at half of the fitted maximal effect
# How it was run: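 A qHTS format was used, with compound concentrations ranging up to 114 microM. Each compound was preincubated with 25 nM NS2B-NS3 protease, and the substrate was then added at 1.5 microM. Curves were fitted with a 4-parameter Hill model.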
# [5] = system: Zika virus NS2B-NS3 protease (linked construct); experiment: Primary screen NINDS Rhodamine qHTS for Zika virus inhibitors (AID 1347160); conditions: purified NS2B-NS3 protease, Rhodamine110 substrate fluorescence; series mostly up to 57.1 µM; further: nearly all actives have a fitted effect of over 55% in size; further: potency means the concentration at half of the fitted maximal effect
# How it was run: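 Kinetic fluorescence (Ex 480 nm, Em 540 nm) over 15 min with 1.5 microM Rhodamine110 peptide and 25 nM linked protease.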
# [6] = Confirmatory screen NINDS Rhodamine qHTS for Zika virus inhibitors (AID 1347161); conditions: purified enzyme assay, Rhodamine110 substrate fluorescence, 15 min; series mostly up to 114 µM; further: nearly all actives have a fitted effect of over 60% in size; further: potency means the concentration at half of the fitted maximal effect
# How it was run: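 Purified NS2B-NS3 protease with the NS2B hydrophilic domain joined by a flexible linker (25 nM) in 10 mM Tris-HCl pH 8.0, 0.01% Tween 20, preincubated 15 min at RT with compound; Rhodamine110 peptide substrate 1.5 µM; fluorescence change over 15 min; 4-parameter Hill fit.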
# [7] = HepG2 cells viability qHTS for Zika virus inhibitors (AID 1347168); conditions: Zika counter-screen; series mostly up to 45.9 µM
# How it was run: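 Cells seeded at 2.5 x 10^5 cells/mL in DMEM with 4% FBS and attached overnight at 37 degrees C, then exposed to compound for 24 to 48 hours. Viability read as ATP content by CellTiter Glo luminescence.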
# [8] = system: Zika virus NS2B-NS3 protease (unlinked); experiment: Optimization of GU AMC qHTS for Zika virus inhibitors: Unlinked NS2B-NS3 protease assay (AID 1347151); conditions: recombinant ZIKV NS2B-NS3 protease, fluorogenic AMC substrate; series mostly up to 52.5 µM; further: nearly all actives have a fitted effect of over 80% in size
# How it was run: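 Noncovalent complex of NS2B hydrophilic domain and NS3 protease domain, 25 nM final, in 10 mM Tris-HCl pH 8.0, 0.01% Tween 20. AMC fluorescence change over 15 min at room temperature was fitted to a 4-parameter Hill equation.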
# [9] = Confirmatory screen GU Rhodamine qHTS for Zika virus inhibitors qHTS (AID 1347157); conditions: purified enzyme assay, Rhodamine110 substrate fluorescence, 15 min; series mostly up to 65.2 µM; further: potency means the concentration at half of the fitted maximal effect; nearly all actives have a fitted effect of over 70% in size
# How it was run: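 Noncovalent NS2B hydrophilic domain/NS3 protease complex (25 nM final) in 10 mM Tris-HCl pH 8.0, 0.01% Tween 20, preincubated 15 min with compounds (up to 114 microM), then 1.5 microM Rhodamine110 substrate. Fluorescence change over 15 min fitted to 4-parameter Hill.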
# [10] = system: Zika virus NS2B-NS3 protease (linked); experiment: 384 well plate NINDS AMC confirmatory qHTS for Zika virus inhibitors (AID 1347163); conditions: Recombinant NS2B-NS3 protease, Ac-VKTGKR-AMC fluorescence; further: potency means the concentration at half of the fitted maximal effect; nearly all actives have a fitted effect of over 50% in size
# How it was run: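 Linked NS2B-NS3 protease (final 5 nM, 30 nM or 60 nM) was preincubated with compounds (final up to 1 mM) for ~15 minutes. Ac-VKTGKR-AMC substrate (final 30 microM) then reacted for 25 minutes at room temperature in the dark. Fluorescence (ex 355/em 460 nm) was normalized to no-enzyme and no-inhibitor controls.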
# [11] = system: Zika virus NS2B-NS3 protease (linked construct); experiment: 384 well plate NINDS Rhodamine confirmatory qHTS for Zika virus inhibitors (AID 1347164); conditions: rhodamine-110 peptide substrate fluorescence; series mostly up to 100 µM;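 further: fluorescence from protease cleavage of Ac-LKRR-rhodamine 110 substrate; top concentration of the series differs between compounds; nearly all actives have a fitted effect of over 65% in size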
# How it was run: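 Linked protease at a final 5 nM, 30 nM or 60 nM was preincubated ~15 min with compounds, then given 10 microM Ac-LKRR-Rhodamine 110. Fluorescence (ex 485/em 538 nm) after 25 min in the dark at room temperature.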
# [12] = Tertiary RLuc qRT-PCR qHTS assay for Zika virus inhibitors (AID 1347169); conditions: infected Vero cells, reporter luminescence, 48-72 h; series mostly up to 45.9 µM; further: potency means the concentration at half of the fitted maximal effect; nearly all actives have a fitted effect of over 55% in size
# How it was run: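 Vero cells (1,000 per well) plated overnight at 37 degrees C, treated with compound in DMSO, then infected with recombinant ZIKV-RLuc (Cambodian) at MOI 1-2 for 48-72 hrs. Live-cell Renilla luciferase substrate added; luminescence read after 1-1.5 hrs.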
# [13] = biological target: N-terminal Xaa-Pro-Lys N-methyltransferase 1 (Homo sapiens) (UniProt Q9BV86); experiment: qHTS Assay for Inhibitors of N-terminal methyltransferase 1 (NTMT1): LOPAC validation of the NTMT1 SAHH-coupled ThioGlo3 Assay (AID 1347143); conditions: recombinant NTMT1, SAHH-coupled ThioGlo3 fluorescence; series mostly up to 114 µM
# Sequence of N-terminal Xaa-Pro-Lys N-methyltransferase 1 (Homo sapiens) (Q9BV86 whole entry, looked up): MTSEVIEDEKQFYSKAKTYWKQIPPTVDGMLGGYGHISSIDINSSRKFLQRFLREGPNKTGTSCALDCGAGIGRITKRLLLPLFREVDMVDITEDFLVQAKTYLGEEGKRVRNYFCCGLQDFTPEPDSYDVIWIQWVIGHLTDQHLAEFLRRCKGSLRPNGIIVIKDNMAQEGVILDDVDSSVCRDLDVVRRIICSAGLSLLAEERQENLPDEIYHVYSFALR
# How it was run: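 Recombinant human NTMT1 (125nM) was pre-incubated 1 min at room temperature with compounds over a concentration range, then a mix of 100uM SAM, 10uM SAHH and 15uM ThioGlo3 (concentrations in added reagent) was added. ThioGlo3 fluorescence (ex 340/em 450nm) after 30 min was normalized to the initial reading.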
# [14] = biological target: Lysine-specific demethylase 5B (Homo sapiens) (UniProt Q9UGL1); experiment: Optimization screen for KDM5B Histone Demethylases FDH coupled qHTS against the LOPAC library (AID 1347166); conditions: KDM5B demethylation, FDH-coupled NADH fluorescence (FDH is formaldehyde dehydrogenase); series mostly up to 57.5 µM
# Sequence of Lysine-specific demethylase 5B (Homo sapiens) (Q9UGL1 whole entry, looked up): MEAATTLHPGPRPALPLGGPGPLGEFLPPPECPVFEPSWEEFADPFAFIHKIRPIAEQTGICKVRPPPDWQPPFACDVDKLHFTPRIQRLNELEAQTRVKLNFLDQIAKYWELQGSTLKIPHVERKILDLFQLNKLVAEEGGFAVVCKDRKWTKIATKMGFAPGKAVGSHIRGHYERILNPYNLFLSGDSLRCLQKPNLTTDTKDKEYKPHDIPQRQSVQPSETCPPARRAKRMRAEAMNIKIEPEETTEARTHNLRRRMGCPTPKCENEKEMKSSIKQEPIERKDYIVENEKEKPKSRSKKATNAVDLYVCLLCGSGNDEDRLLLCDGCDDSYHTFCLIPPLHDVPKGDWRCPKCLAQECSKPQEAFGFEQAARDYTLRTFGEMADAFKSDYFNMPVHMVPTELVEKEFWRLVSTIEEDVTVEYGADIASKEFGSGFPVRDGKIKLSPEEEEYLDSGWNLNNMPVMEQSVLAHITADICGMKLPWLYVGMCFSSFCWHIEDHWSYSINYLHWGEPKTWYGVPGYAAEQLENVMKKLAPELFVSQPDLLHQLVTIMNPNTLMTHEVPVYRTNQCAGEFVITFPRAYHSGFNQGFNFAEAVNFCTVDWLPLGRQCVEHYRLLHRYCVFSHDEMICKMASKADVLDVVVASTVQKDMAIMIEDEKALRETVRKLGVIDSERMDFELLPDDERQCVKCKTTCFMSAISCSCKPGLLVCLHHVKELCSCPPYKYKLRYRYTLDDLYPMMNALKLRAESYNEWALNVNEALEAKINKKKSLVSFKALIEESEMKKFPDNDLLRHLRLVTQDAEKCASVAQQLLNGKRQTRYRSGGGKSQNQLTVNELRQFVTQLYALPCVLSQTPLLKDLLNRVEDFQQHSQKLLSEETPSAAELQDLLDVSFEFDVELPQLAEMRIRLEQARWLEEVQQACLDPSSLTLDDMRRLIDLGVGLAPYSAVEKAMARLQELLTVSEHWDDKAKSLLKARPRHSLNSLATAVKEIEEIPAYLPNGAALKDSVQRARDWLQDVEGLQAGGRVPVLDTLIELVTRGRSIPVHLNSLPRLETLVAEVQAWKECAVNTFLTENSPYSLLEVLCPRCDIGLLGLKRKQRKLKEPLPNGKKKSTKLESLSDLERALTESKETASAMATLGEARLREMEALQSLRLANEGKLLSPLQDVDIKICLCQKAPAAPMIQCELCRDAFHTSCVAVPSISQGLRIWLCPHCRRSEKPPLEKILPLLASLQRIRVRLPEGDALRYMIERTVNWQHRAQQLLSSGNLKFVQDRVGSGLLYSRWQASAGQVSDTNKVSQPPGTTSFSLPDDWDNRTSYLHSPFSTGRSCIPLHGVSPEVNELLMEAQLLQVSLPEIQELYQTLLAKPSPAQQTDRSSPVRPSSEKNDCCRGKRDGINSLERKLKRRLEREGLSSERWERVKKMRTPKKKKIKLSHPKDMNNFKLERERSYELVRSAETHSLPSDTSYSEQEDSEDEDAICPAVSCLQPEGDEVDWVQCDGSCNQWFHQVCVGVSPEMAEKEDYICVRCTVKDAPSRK
# How it was run: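 KDM5BDeltaAP (200nM final) preincubated 10 min with compound, then 12.5uM H3K4Me3, 25uM a-ketoglutarate, ascorbate, Fe(II), NAD+ and FDH added; 50mM HEPES pH 7.5, 0.01% Tween-20. NADH fluorescence (340/450 nm) change over 30 min, room temperature.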
smiles,measurement,setting,value
CS(=O)c1ccc(-c2nc(-c3ccc(F)cc3)c(-c3ccncc3)[nH]2)cc1 (stereo unspecified),Potency,[1],24.1 µM (active)
same,Potency,[2],21.5 µM (active)
same,Potency,[3],26.7 µM (active) and 17.5 µM (active)
same,Potency,[4],inactive
same,Potency,[5],inactive
same,Potency,[6],inactive
same,outcome,[7],inactive
NC(=O)NN=Cc1ccc([N+](=O)[O-])o1,Potency,[3],inactive
CN(C)Cc1cccc(N=C(c2ccccc2)c2c(O)[nH]c3cc(C(=O)N(C)C)ccc23)c1,Potency,[3],inactive
Clc1ccc(C(c2ccc(Cl)cc2)n2cc[n+](CC(OCc3ccc(Cl)cc3Cl)c3ccc(Cl)cc3Cl)c2)cc1 (stereo unspecified),Potency,[8],inactive
COc1ccc(-c2cc(=O)c3c(O)cc(O)cc3o2)cc1O,Potency,[3],inactive
CC1(C)CCC(CN2CCN(c3ccc(C(=O)NS(=O)(=O)c4ccc(NCC5CCOCC5)c([N+](=O)[O-])c4)c(Oc4cnc5[nH]ccc5c4)c3)CC2)=C(c2ccc(Cl)cc2)C1,Potency,[1],6.07 µM (active) and 10.8 µM (active)
same,Potency,[2],8.57 µM (active)
same,Potency,[9],1.21 µM (active)
same,Potency,[4],2.24 µM (active)
same,Potency,[5],3.98 µM (active)
same,Potency,[6],1.24 µM (active) and 857 nM (active)
same,Potency,[10],31.6 µM (active)
same,Potency,[11],inactive
same,outcome,[7],inactive
same,Potency,[12],5.72 µM (active)
CN(C)CCC(c1ccccc1)c1ccccn1 (stereo unspecified),Potency,[13],inactive
same,Potency,[8],inactive
same,Potency,[4],inactive
same,Potency,[5],inactive
same,outcome,[14],inactive
